Data taken from the supplement of paper PMC6555819.

These sequences were tested on VDR:RXRa (NR concentration 270 nM, RXRa partner concentration 90 nM) (assay: PBM binding z-score (relative to random genomic background probes); higher = stronger binding; sequences stand for … in GC…GCGATTGACAGCGTAGAATGAAGG).
Description: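 Protein-binding microarray (Agilent 4x180K custom design, double-stranded 60-nt probes: 5' GC cap, 34-nt variable region, 24-nt constant primer region; full probe sequence given). Purified or IVT nuclear receptor:RXRα heterodimers (3:1 NR:RXRα, mostly 270:90 nM) or homodimers were incubated for 1 h in PBS with 2% milk and no ligand, then detected with Alexa488 antibodies. Fluorescence from o1-orientation probes (~5 replicates averaged) was converted to z-scores against 500 random hg19 background probes. Variable regions are seed direct-repeat (DR0–DR5) sites, all their single-nucleotide variants and half-site ablations.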

With CCGAGTAGGTTAAGAGGGGGCATTCAGTGCGAAT as the sequence, how does the PBM binding z-score read?
The PBM binding z-score was 5.44.

Which PBM binding z-score does the source give for CGAACTAGGTCACCATGACAGTGAAGAGGTTGGA here?
The PBM binding z-score was 1.78.

With TTACCAAGGTGAAAGGTCATTGATGCACGCCTTG as the sequence, how does the PBM binding z-score read?
Its PBM binding z-score is 5.41.

With GCTATTAGGTGAAAGGGCAACCGAATGATTCTCG as the sequence, how does the PBM binding z-score read?
The PBM binding z-score was 0.806.

ATGGAAAGGTCGTGAGGTGAGTATACAGAAAGGC was tested. Which PBM binding z-score did it give?
Its PBM binding z-score is 4.

For ATCGAAAGGTCGTGAGGTGAGTACACAGAAAGGC, which PBM binding z-score is on record?
Its PBM binding z-score is 4.14.

Which PBM binding z-score does the source give for TCGAGTAGGTTAGGGGGGCATTCAGGGATGAAGA here?
Its PBM binding z-score is 3.91.

For ATATGTAGGTTAGGGTCATTCATAAAGTAGGGAA, which PBM binding z-score is on record?
The PBM binding z-score was 4.67.

How did the PBM binding z-score turn out when ATATGTAGGTTAGGTTCATTCAGAAAGTAGGGAA was run?
The PBM binding z-score was 4.01.

How did the PBM binding z-score turn out when CCTGCTAGTTCAATGGTCAGCTAAAGCAGCTCGC was run?
The PBM binding z-score was 0.426.

CTATGTAGGTTAAGAGGGTCATTCAGTTTGAAAG was tested. Which PBM binding z-score did it give?
Its PBM binding z-score is 6.27.

For CTCGAAAGGTCGTCCTCAGGTGAGTATACCAAAC, which PBM binding z-score is on record?
The PBM binding z-score was 3.41.

Which PBM binding z-score does the source give for TAGCCTAGGTCATTCAGGGGCTAGTATAGAAAGC here?
Its PBM binding z-score is 2.8.

CGAACTAAGTCAAAGGACAGTGAAAGGCGACGTA was tested. Which PBM binding z-score did it give?
Its PBM binding z-score is -0.259.

ATCGAACGGTCGAGGTGAGTATAGAGAAAGGGAA was tested. Which PBM binding z-score did it give?
Its PBM binding z-score is -0.335.

ATCTCTAGGTGAAAGTTCAGTGAATCCCGAGGAT was tested. Which PBM binding z-score did it give?
The PBM binding z-score was 1.83.

For CGAACTAGGTCAAAGGAAAGTGAAAGGCGACGTA, which PBM binding z-score is on record?
Its PBM binding z-score is 0.89.

For CTATGTAGGTTAAGGGGGTCATTCTGTTTGAAAG, which PBM binding z-score is on record?
Its PBM binding z-score is 7.27.

How did the PBM binding z-score turn out when ATCTCTAGGTTAAAGTTCAGTGAATCCCGAGGAT was run?
The PBM binding z-score was 2.76.

With TCTCGGAGGACACGAAAGGTCAGTGCTCGACATC as the sequence, how does the PBM binding z-score read?
Its PBM binding z-score is 2.92.

How did the PBM binding z-score turn out when CGTCAAAGTTCAACTAATGTAACGTAAAGCACGC was run?
Its PBM binding z-score is 4.2.

For AGTCAAAGGTCACTAGGTAACGTAAGATTCAGCT, which PBM binding z-score is on record?
The PBM binding z-score was 5.23.

With GCTTACGGGTCAAAGGTTATAGTATGAATAGAAT as the sequence, how does the PBM binding z-score read?
Its PBM binding z-score is 5.76.

For GATACAGGGTGAAGGCCAGAGTACGCGTATTGAT, which PBM binding z-score is on record?
Its PBM binding z-score is -0.32.

With CGTCCAAGGTCACAGGAGGTCAGTGAAGACAGAT as the sequence, how does the PBM binding z-score read?
Its PBM binding z-score is 6.62.

How did the PBM binding z-score turn out when AGTCAAAGTTCAGGACGAGGTAATGTAAAGCACG was run?
Its PBM binding z-score is 3.07.

Which PBM binding z-score does the source give for CCGACTGGGGCAAAGGTTACCACACTCAGTACGA here?
The PBM binding z-score was 1.81.

How did the PBM binding z-score turn out when CCTTACGGGTCACTGACAGGTCATAGCATTTGGA was run?
The PBM binding z-score was 5.38.

How did the PBM binding z-score turn out when ATCTCTAGGTAAAGGTCAGTGAAAGATCGATAGA was run?
Its PBM binding z-score is 2.89.

Which PBM binding z-score does the source give for TTACCAAGGTTAAAGGTCGTTGATGCACGCCTTG here?
Its PBM binding z-score is 4.55.

With CTATGTAGGTTAAGGGGGTGATTCAGTTTGAAAG as the sequence, how does the PBM binding z-score read?
The PBM binding z-score was 3.99.

ATATGTATGTTAGGGTCATTCAGAAAGTAGGGAA was tested. Which PBM binding z-score did it give?
The PBM binding z-score was 4.38.

ATCGAAATGTCGTGAGGTGAGTATACAGAAAGGC was tested. Which PBM binding z-score did it give?
Its PBM binding z-score is -0.0568.

CGAACTAGGTCACCAGGACTGTGAAGAGGTTGGA was tested. Which PBM binding z-score did it give?
Its PBM binding z-score is 2.26.

How did the PBM binding z-score turn out when GGAACTAGGGCAAAGTTGATAGCATCTGTCGACG was run?
The PBM binding z-score was -0.0768.

Which PBM binding z-score does the source give for AATACAGGGTCCTCGTAGGCCAGAGTACGCACAG here?
Its PBM binding z-score is -0.154.

For GCTGCTAGGTTAACTGATGGTCAGCTAAAGCTCG, which PBM binding z-score is on record?
The PBM binding z-score was -0.182.

CGAACTAGGTCACCAGGACAGTGAAGAGGTTGGA was tested. Which PBM binding z-score did it give?
The PBM binding z-score was 1.93.

CATACAGGGTAAGCTAGGCCAGAGTAGGGACGGC was tested. Which PBM binding z-score did it give?
Its PBM binding z-score is -0.528.

With ATATGTAGGTTACGGTCATTCAGAAAGTAGGGAA as the sequence, how does the PBM binding z-score read?
The PBM binding z-score was 1.54.
